Assay [1] is described as follows: NCI Yeast Anticancer Drug Screen. Data for the rad50 strain (AID 155).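 Further: 0% = growth of vehicle-only cultures of the same strain.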 The conditions noted are these: S. cerevisiae rad50 strain growth inhibition; at 50.0 µM; stronger effect = higher value. In outline:
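A DNA repair-deficient yeast mutant serves as the test organism; compound-induced growth inhibition is calculated against vehicle-treated cells.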

A short description of assay [2]: NCI Yeast Anticancer Drug Screen. Data for the mec2-1 strain (AID 157). The conditions noted are these: S. cerevisiae mec2-1 strain, at 50.0 µM, stronger effect = higher value. In outline: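 Each compound was tested on mec2-1 yeast, a strain altered in DNA damage repair or cell cycle control. Growth inhibition is reported relative to vehicle.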
The nature of assay [3]: NCI Yeast Anticancer Drug Screen. Data for the sgs1 mgt1 strain (AID 161).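 Further: 0% = growth of cultures given vehicle only.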 The conditions noted are these: S. cerevisiae sgs1 mgt1 strain, at 50.0 µM, stronger effect = higher value. In a few lines:
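Inhibition of yeast growth, normalised to vehicle-treated controls, is reported for a strain bearing genetic alterations in DNA damage repair.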

Assay [4] can be described thus: NCI Yeast Anticancer Drug Screen. Data for the cln2 rad14 strain (AID 165).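 Further: 0% = growth equal to vehicle treated cultures.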 The conditions noted are these: S. cerevisiae cln2 rad14 strain, at 50.0 µM, stronger effect = higher value. In outline: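 Test compounds were added to cln2 rad14 yeast cultures; inhibition of growth was then determined by comparison with vehicle treatment.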
Assay [5] can be described thus: NCI Yeast Anticancer Drug Screen. Data for the bub3 strain (AID 167). The conditions noted are these: S. cerevisiae bub3 mutant strain, at 50.0 µM, stronger effect = higher value. In outline: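 Inhibition values come from growth of compound-treated mutant yeast normalised to vehicle-treated controls.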
Assay [6] can be described thus: NCI Yeast Anticancer Drug Screen. Data for the mlh1 rad18 strain (AID 175). The conditions noted are these: S. cerevisiae mlh1 rad18 strain growth inhibition; at 50.0 µM; stronger effect = higher value. In outline: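 Inhibition values reflect reduced growth of mutant yeast versus vehicle-treated controls following compound exposure; the mutations affect DNA damage repair.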

Compounds without any hit were thinned out: in the full panel of roughly 79,000, 15% have a hit. Values without a mark were called inactive. Calls of active or inactive are those of the source. No stated cut-off is given here; in the data, active means growth inhibition above about 70%; inactive means the rest.

On to `CSc1ccc(NC(=O)c2cccc([N+](=O)[O-])c2C(=O)O)cc1`, for which the growth inhibition is 5.05% in assay [1]; 8.25% in assay [2]; 13.2% in assay [3]; -6.35% in assay [4]; 15.2% in assay [5]; 1.6% in assay [6].
With `Clc1ccc2nc(/C=C/c3ccccc3)ccc2c1`, the growth inhibition in assay [1] is -10.7%; in assay [2] it was -4.2%; in assay [3] it was -9.4%; in assay [4], 3.35%; in assay [5], 6.9%; in assay [6] it was -15.7%.
For the compound `CCOC(=O)C(=O)Nc1ccccc1CC`, the growth inhibition in assay [1] was -3%; in assay [2], 2.9%; in assay [3], -12.3%; in assay [4] it was -33.5%; in assay [5] it was 11.2%; in assay [6] it was -3.35%.
As to `COc1cccc(C(N)=O)c1OC`, the growth inhibition in assay [1] was 3.35%; in assay [2], 8.05%; in assay [3], -10.9%; in assay [4] it was -22.4%; in assay [5], 11.7%; in assay [6], -15.2%.
As for `O=C(Sc1c(-c2ccccc2)c(=O)n(-c2ccccc2)c(=S)n1-c1ccccc1)c1ccc(Cl)cc1`, the growth inhibition in assay [1] is 2.75%; in assay [2], 3.9%; in assay [3] it was 16.1%; in assay [4] it was -4.35%; in assay [5], 5.4%; in assay [6] it was 12.8%.
As to `Br/C=C\Br`, the growth inhibition in assay [1] was -2.85%; in assay [2], 0.15%; in assay [3], -7.45%; in assay [4], 28.6%; in assay [5], -12.8%; in assay [6], 5.35%.
On to `COc1c(O)c2c3c(cc(C)cc3c1C(C)C)OC2`, for which the growth inhibition in assay [1] was 93.3% (active); in assay [2], 94.5% (active); in assay [3], 94.3% (active); in assay [4] it was 93.1% (active); in assay [5], 93.4% (active); in assay [6], 93.1% (active).
With `CC[n+]1ccc(-c2ccccc2)o1`, the growth inhibition in assay [1] was 3.6%; in assay [2], 13.1%; in assay [3], 2.25%; in assay [4], 27.3%; in assay [5], 28.4%; in assay [6], -4.75%.
For the compound `Fc1ccc(N2CSC(=S)N(c3ccc(F)cc3F)C2)c(F)c1`, the growth inhibition is 8.95% in assay [1]; -5.7% in assay [2]; 31.5% in assay [3]; 6.8% in assay [4]; 28.9% in assay [5]; 18.8% in assay [6].
`CCC(COCC(CC)C(=O)O)C(=O)O` (stereo not given): the growth inhibition is 11.3% in assay [1]; 1.1% in assay [2]; 18.6% in assay [3]; 19.1% in assay [4]; 12.7% in assay [5]; 15.2% in assay [6].
As to `O=C1CCC(c2ccccc2)(c2ccccc2)CC1`, the growth inhibition in assay [1] is 31.8%; in assay [2] it was -24.6%; in assay [3], -16.1%; in assay [4], -15.5%; in assay [5], 0.15%; in assay [6], 17.5%.
Turning to `CC(C)(C)[Si](C)(C)Oc1cc(CO)cc2c1cc(=N)o[n+]2[O-]`, the growth inhibition in assay [1] was -27.6%; in assay [2], -12.9%; in assay [3], -23.2%; in assay [4], -30.9%; in assay [5], -1.15%; in assay [6], -31.2%.
As to `CCOC(=O)Nc1ccc(NC(C)=O)cc1`, the growth inhibition was 2.45% in assay [1]; 0.65% in assay [2]; 1.3% in assay [3]; -62.7% in assay [4]; -23.8% in assay [5]; -22.6% in assay [6].
For `COCCCNC1=C(C#N)C(=O)NC(c2cccc([N+](=O)[O-])c2)S1` (stereo not given), the growth inhibition was -9.7% in assay [1]; -27.4% in assay [2]; 1.75% in assay [3]; 7.85% in assay [4]; -9.8% in assay [5]; -32.7% in assay [6].
`C=CCc1ccc(OC(=O)Nc2ccc(S(=O)(=O)CC)cc2)c(OC)c1`: the growth inhibition in assay [1] was 1.65%; in assay [2], -12.8%; in assay [3], -26.4%; in assay [4], -19.9%; in assay [5], -14.2%; in assay [6], -10.3%.
`O=C(CNC(=O)c1ccccc1)Nc1ccc([N+](=O)[O-])cc1`: the growth inhibition is 15.2% in assay [1]; -0.65% in assay [2]; -1.5% in assay [3]; 26.8% in assay [4]; 22.6% in assay [5]; 5.7% in assay [6].
`COc1ccc(C2S/C(=C\c3cccc(O)c3)C(=O)N2NC(=O)Cc2ccccc2)cc1` (stereo not given): the growth inhibition was -15.3% in assay [1]; -34.5% in assay [2]; -6.2% in assay [3]; -46.5% in assay [4]; -1.2% in assay [5]; 10.9% in assay [6].
In the case of `CCOC(=O)[C@H]1CS[C@]2(c3ccco3)CC(=O)N12`, the growth inhibition in assay [1] was 14.4%; in assay [2], 8.1%; in assay [3], -12.6%; in assay [4], -36.2%; in assay [5], 1.6%; in assay [6] it was 44.1%.
For `CC(C)=NNC(=O)COCC(=O)NN=C(C)C`, the growth inhibition in assay [1] is 0.25%; in assay [2] it was -4.45%; in assay [3] it was -1.35%; in assay [4], -84.5%; in assay [5] it was -22.9%; in assay [6], 1.35%.
In the case of `COc1ccc(C2c3cc4c(cc3OC3(O)CCCC(=O)C23)OCO4)cc1` (stereo not given), the growth inhibition in assay [1] is -13.2%; in assay [2], 15.3%; in assay [3], 4.55%; in assay [4] it was -39.3%; in assay [5], 20.6%; in assay [6], -7.4%.
